# From PubChem
# Shown are actives, neighbours in structure and some others; about 4.9% of the full set was active somewhere.
# dFosB activator – activators of delta FosB homodimer, primary screen, biochemical, fluorescence polarization, TAMRA-CDK5 oligo, single point; activation, % at 25 µM; purified delta FosB; percent of positive-control signal above neutral wells; Protein FosB (Mus musculus), P13346; hit rate 0.99% among 340,000;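 active = mean activation above about 17%, with every replicate also reaching it, limit read from the data, passing the limit was not always enough; inconclusive = only one of the two conditions met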
# Target sequence (P13346 whole entry, looked up): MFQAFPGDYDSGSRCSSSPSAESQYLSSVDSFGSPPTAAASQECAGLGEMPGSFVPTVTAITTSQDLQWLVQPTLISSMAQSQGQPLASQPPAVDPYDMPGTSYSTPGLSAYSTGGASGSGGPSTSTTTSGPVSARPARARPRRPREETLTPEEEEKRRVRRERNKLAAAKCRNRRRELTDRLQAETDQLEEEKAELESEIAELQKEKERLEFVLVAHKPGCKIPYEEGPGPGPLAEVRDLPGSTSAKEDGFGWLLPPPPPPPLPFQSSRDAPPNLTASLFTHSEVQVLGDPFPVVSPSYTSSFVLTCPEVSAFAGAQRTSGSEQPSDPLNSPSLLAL
# HSF1 inhib – HSF1 inhibitors in luciferase reporter cells, primary screen, cell-based, NIH3T3, luminescence. NIH3T3-HGL HSE-luciferase, MG132-induced, luminescence 8 h; active compounds read low. activity change, negative = inhibition, % at 7.5 µM (by protocol). hit rate 0.77% among 300,000. AID 2098, 2009;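 active = more than half of replicate wells show activity change below -50%, luminescence cut by over half; inconclusive = some wells, but at most half, below -50%; inactive = no replicate well below -50%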;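 note: luciferase reports HSF-1 transcriptional activity via heat shock element; 0% = median of DMSO wells and -100% = zero luminescence signal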
# Platelet DG rel – inhibitors of platelet dense granule secretion, primary screen, cell-based, MLPCN, human platelets; human platelet-rich plasma, SFLLRN dense granule ATP release, luminescence; inhibition, %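 (compounds screened at 7.5 µM in platelet-rich plasma)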; hit rate 0.22% among 300,000;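 active = mean replicate score, as percent of positive control, at or above 50; inconclusive = mean below 50 but at least one replicate at or above 50; inactive = mean and every replicate below 50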
# MPTP inh – mitochondrial permeability transition pore inhibitors, primary screen, biochemical, isolated mouse mitochondria, absorbance | Ca2+ swelling absorbance, 30 min | inhibition, % at 10 µM | hit rate 1.4% among 360,000;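 active = inhibition of 50% or more, scaled per plate between neutral and stimulator controls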;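 note: 0% = DMSO wells given calcium and 100% = 1 mM EGTA wells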
# HSP90 inh – HSP90 inhibitors, primary screen, cell lysate, luminescence | Heat shock protein HSP 90 (rabbit reticulocyte lysate; luciferase refolding) | Rabbit reticulocyte lysate, luciferase refolding luminescence, 3 h | inhibition, % at 5.6 µM | hit rate 0.91% among 290,000;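 active = inhibition above the screen-wide mean plus 3 SD, computed separately per campaign, cut at about 16% in these data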;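 note: 0% = DMSO wells and 100% = 60 µM geldanamycin wells; inhibitors lower the luminescence because luciferase stays unfolded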
# HSF1 activator – HSF-1 activators, primary screen, NIH3T3-HGL cells, MG132 stress, luminescence, single point | NIH3T3-HGL HSF-1 luciferase reporter, 8 h; 100% = twice DMSO control signal | hit rate 1.7% among 300,000 | AID 504408, 2011 | activation, % at 9 µM;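 active = mean replicate activation of at least 50% with a set share of replicates each reaching 50%; inconclusive = only one of those two conditions met; inactive = mean below 50% and too few replicates reaching it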;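 note: 0% = median of the neutral control wells and 100% = twice that signal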
# Numbers without * were called inactive; ? = inconclusive; nt = not tested or not shown.
SMILES,dFosB activator,HSF1 inhib,Platelet DG rel,MPTP inh,HSP90 inh,HSF1 activator
COc1ccc(N2CCN(C(=O)c3ccc(COc4ccc([N+](=O)[O-])cc4)o3)CC2)cc1,-2.4,9.1,-1.6,-1.3,-3.7,36.0
CCSc1nnc(-c2ccc(S(=O)(=O)NCc3cccs3)cc2)o1,-12.1,-68.1*,3.5,3.1,0.1,-71.5
O=C(NCCCN1CCC(Cc2ccccc2)CC1)C1CC(=O)N(C2CCCC2)C1 (stereo not given),-3.1,-62.0*,21.4,-1.4,0.5,-70.5
O=C(CNC(=O)c1ccc2c(c1)OCCO2)N=Nc1c(O)[nH]c2ccccc12,24.2*,1.6,-2.8,-1.8,-2.8,14.9
O=C1CCCN1CCCN=c1c([N+](=O)[O-])nn(-c2ccc(Cl)cc2)n1O,1.3,32.9,-0.5,2.1,1.3,62.3*
COc1ccccc1/C=C\C(=O)NCC(=O)N/N=C/c1ccc(O)cc1O,1.8,5.7,2.2,0.4,-0.7,0.6
Cc1cccc(NC(=O)CNC(=O)c2cn(Cc3ccccc3)nc2-c2cccnc2)c1C,-5.0,nt,nt,-0.6,nt,nt
O=C(COC(=O)c1cc(F)cc(F)c1)NCCCc1ccccc1,0.7,1.8,-3.5,0.0,-1.3,34.0
Cc1cc(C)n2nc(-c3ccc(Cl)cc3)cc2n1,-10.1,25.0,1.0,1.2,2.0,37.2
COc1ccc(C(=O)O/N=C(\N)c2ccc(OC)c(OC)c2)cc1,-10.2,23.6,1.4,0.1,3.7,65.9*
COC(=O)Cc1ccc(NC(=S)NCCO)cc1,4.9,6.3,14.5,-0.8,-1.8,45.2
CCOc1ccccc1NC(=O)Cn1c(-c2ccc(Cl)cc2)noc1=O,-1.8,-65.1*,0.4,3.6,2.2,-73.8
C=CCc1cccc(/C=N/n2cnnc2)c1O,-7.4,5.3,0.1,-2.2,-3.2,11.3
CC(OC(=O)CN1C(=O)c2ccccc2C1=O)C(=O)NC1CCCCC1C (stereo not given),-1.9,-74.9*,0.3,-1.1,nt,-80.4
Cc1ccc(S(=O)(=O)N(CC(=O)N2CCc3ccccc3C2)c2ccc(Cl)c(Cl)c2)cc1,-8.6,-87.6*,-0.8,3.2,-1.0,-90.6
O=C(NC1C(=O)NNC1c1ccccc1)c1ccccc1 (stereo not given),-1.2,116.3,-16.7,-1.9,8.0,167.8*
Cc1ccc(C(=O)NNC(=O)COc2ccc(Cl)cc2C)o1,-3.6,nt,nt,-1.8,nt,nt
O=C(Nc1ccc(Br)cn1)c1ccc(Br)s1,-1.8,37.1,nt,0.5,4.9,70.1*
CCOC(=O)Cn1c(=O)n(Cc2ccco2)c(=O)c2ccc(C(=O)NC3CCCC3)cc21,-1.6,3.9,89.6*,0.0,2.5,7.4
O=[N+]([O-])c1ccc(CSc2nnc(SCc3ccc(Cl)cc3)s2)cc1,4.5,27.3,-6.2,6.9,2.8,55.7*
COC(=O)[C@H]1[C@H]2C[C@@H]3c4[nH]c5cc(OC)ccc5c4CCN3C[C@H]2C[C@@H](OC(=O)c2ccc(N)cc2)[C@@H]1OC,-6.8,-55.5*,-1.3,1.1,2.1,-63.6
Cc1ccc(-c2nc(CSc3nc4ccccc4c(=O)n3CCO)cs2)cc1,-6.8,3.5,-9.7,4.2,-2.1,8.2
O=C(OCCOc1ccccc1)c1cccc(S(=O)(=O)N2CCOCC2)c1,-5.1,nt,nt,-1.1,nt,nt
COc1ccc([C@H]2CC(=O)C=C(c3cccc(C(C)C)c3)C2)cc1OC,-10.0,nt,nt,3.8,nt,nt
Brc1ccc(OCCOCCOc2cccc3cccnc23)cc1,4.5,9.5,0.1,-0.9,-2.6,19.5
SMILES,dFosB activator,HSF1 inhib,Platelet DG rel,MPTP inh,HSP90 inh,HSF1 activator
Cc1ccc(-c2nnc(-c3cccc(Br)c3)o2)cc1,5.1,30.4,4.6,-1.9,3.5,64.0*
O=S(=O)(N1CCCCC1)N1CCN(c2ccc(F)cc2)CC1,4.2,-70.7*,5.8,0.0,-1.6,-77.2
CCOc1ccc(/C=C2\SC(=O)N(c3ccc(O)cc3)C2=O)cc1OC,nt,0.6,-0.1,nt,3.9,10.8
COc1ccc(C2CC(c3ccccc3)=NN2C(=O)c2cccs2)cc1 (stereo not given),-19.0,51.2,-4.5,0.4,-4.4,70.6*
Cc1cc(=O)oc2c(C)c(OC(C)C(=O)NCC(O)c3ccccc3)ccc12 (stereo not given),-5.5,15.2,1.1,-1.6,-2.5,51.3*
O=C1c2cccc3c(N4CCCCC4)ccc(c23)C(=O)N1CCO,-9.7,83.1,-5.8,0.5,-3.3,109.1*
O=[N+]([O-])c1ccc(O)c(/C=N/Nc2nc3ccccc3[nH]2)c1,1.8,79.3,0.0,9.4,-3.4,?
COc1ccc(/C(C)=N/NC(=S)NCCc2ccccc2)c(O)c1,-12.7,20.7,9.9,6.9,2.3,52.9*
CCN(CC(=O)Nc1c(F)cccc1F)C(=O)Cc1n[nH]c(=O)c2ccccc12,-7.7,-71.5*,-8.8,-1.4,nt,-78.0
Cc1ccc([N+](=O)[O-])cc1N=Nc1c(C)[nH]n(C(N)=S)c1=O,2.0,6.2,-1.4,5.7,3.6,7.9
CC(=O)Nc1ccc2nc(NS(=O)(=O)c3ccc(C)cc3)sc2c1,-9.3,5.6,-5.5,-1.4,-2.5,7.6
COc1cc2[nH]c(=O)n3nc(-c4ccccc4)nc3c2cc1OC,-32.8,-2.6,-11.7,1.9,-0.6,-8.7
COc1cc(/C=N/Nc2nc3ccccc3[nH]2)cc(OC)c1O,6.7,146.2,37.4,-0.2,2.7,149.4*
O=C(NC(=S)NC1CCCC1)c1ccccc1,0.2,20.4,0.2,-0.1,-2.2,26.8
O=C(NCCCN1CCOCC1)C1(c2ccccc2)CCCC1,0.0,-8.0,70.3*,-0.8,7.0,-3.8
O=S(=O)(c1ccc(Cl)s1)N1CCCc2cccc(O)c21,5.2,69.7,3.8,3.8,0.6,116.0*
Cc1cc(C)c2c(c1)NC(c1cc3c(cc1Br)OCO3)C1CC=CC21 (stereo not given),-1.0,5.9,-2.5,2.8,-5.3,-5.9
Cn1c(=O)[nH]c(=O)c2c1nc(SCC(O)CCl)n2Cc1ccccc1 (stereo not given),8.7,10.7,-1.4,1.0,0.5,9.1
Cc1ccc(S(=O)(=O)N2CCC(C(=O)N3CCCCCCC3)CC2)cc1C,nt,nt,nt,0.6,nt,nt
CCN(CC)CCOC(=O)c1ccc([N+](=O)[O-])cc1,-9.9,-6.4,-6.3,1.1,0.4,-20.5
Oc1ccccc1-c1cc(-c2ccccc2Cl)[nH]n1,-3.0,-0.1,24.0,7.2,5.9,-5.7
Cc1ccc(S(=O)(=O)N2C[C@]3(O)C[C@@H]4C(=O)N(c5ccccc5)C(=O)[C@@H]4C[C@]3(OC(=O)Nc3cccs3)C2)cc1,nt,nt,nt,-1.6,nt,nt
COc1cc(OC)cc(-c2cc3nc(C)c(CCC(=O)NCc4ccccc4)c(C)n3n2)c1,-21.5,-56.5*,4.2,2.0,13.4,-53.3
CCOC(=O)N1CCC(NC(=O)c2cccc3c2C(=O)N(c2ccc(OC)cc2)C3)CC1,-10.3,4.9,-14.5,-0.4,2.2,24.8
Cc1ccc(S(=O)(=O)/C(C#N)=C/c2c(N3CCN(Cc4ccccc4)CC3)nc3ccccn3c2=O)cc1,13.2,-7.5,1.9,0.7,1.9,-7.3
COc1cccc(-c2nc3sc4c(c3c(=O)[nH]2)CCCCC4)c1,-5.4,26.3,5.8,0.5,-6.2,53.1*
